Measured values: PubChem BioAssay AID1159580 (chemical genetic matrix, 2015)
“And” between values parts separate entries of the source, which are not always exact repeats. Equal values may be shown once. Screen size: about 5,500 compounds; about 2,000 (36%) were called active. Not shown: some 18% with an inconclusive outcome. No stated cut-off is given here; in the data, active means normalized growth mostly below about 0.91 (no sharp cut-off); inconclusive means no clear call, values can overlap the other calls; inactive means mostly above about 0.92. This is one part of the list.

Assay: chemical genetic growth profiling, strain panel (AID 1159580);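 further: tested at 20 µM; growth read once vehicle control cultures reached saturation at 30 °C; 1 = growth at the plate median or of vehicle wells; lower values mean less growth of the strain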
Conditions: S. cerevisiae deletion strains, growth OD

Measured: normalized growth

CCCCCC1C(=O)CCC1CC(=O)OC (stereo not given)
inactive: locus YAL013W, strain DEP1, hits give low values 0.988 | locus YAL021C, strain ccr4, hits give low values 1.04 | locus YAL026C, strain drs2, hits give low values 0.988 | locus YAL030W, strain snc1, hits give low values 0.981 | locus YBL061C, strain skt5, hits give low values 0.984 | locus YBR009C, strain hhf1, hits give low values 0.972 | locus YBR021W, strain FUR4, hits give low values 0.921 | locus YBR023C, strain chs3, hits give low values 0.977 | locus YBR171W, strain sec66, hits give low values 0.96 | locus YBR229C, strain ROT2, hits give low values 0.991 | locus YBR231C, strain swc5, hits give low values 0.978 | locus YBR279W, strain paf1, hits give low values 0.986 | locus YCL011C, strain gbp2, hits give low values 0.988 | locus YCL016C, strain dcc1, hits give low values 0.979 | locus YCL029C, strain bik1, hits give low values 0.958 | locus YCL061C, strain MRC1, hits give low values 0.984 | locus YCL069W, strain vba3, hits give low values 0.986 | locus YCR088W, strain abp1, hits give low values 0.973 | locus YDL005C, strain med2, hits give low values 0.97 | locus YDL035C, strain GPR1, hits give low values 0.974 | locus YDL040C, strain nat1, hits give low values 0.981 | locus YDL074C, strain BRE1, hits give low values 0.992 | locus YDL101C, strain DUN1, hits give low values 1.01 | locus YDL134C, strain PPH21, hits give low values 1.01 | locus YDL185W, strain tfp1, hits give low values 0.931 | locus YDL192W, strain arf1, hits give low values 0.97 | locus YDR001C, strain nth1, hits give low values 0.984 | locus YDR069C, strain doa4, hits give low values 0.999 | locus YDR101C, strain arx1, hits give low values 0.96 | locus YDR137W, strain rgp1, hits give low values 0.996 | locus YDR150W, strain NUM1, hits give low values 0.975 | locus YDR159W, strain sac3, hits give low values 0.969 | locus YDR162C, strain NBP2, hits give low values 1.03 | locus YDR195W, strain ref2 0.991 | locus YDR297W, strain sur2, hits give low values 0.978 | locus YDR318W, strain mcm21, hits give low values 0.961 | locus YDR334W, strain swr1, hits give low values 0.986 | locus YDR335W, strain msn5, hits give low values 1.01 | locus YDR388W, hits give low values 0.954 | locus YDR392W, strain spt3, hits give low values 0.975 | locus YDR502C, strain sam2, hits give low values 0.996 | locus YEL003W, strain gim4, hits give low values 0.987 | locus YEL037C, strain rad23, hits give low values 0.984 | locus YEL061C, strain CIN8 (second series), hits give low values 0.989 | locus YEL061C, strain CIN8, hits give low values 0.991 | locus YER015W, strain faa2, hits give low values 0.98 | locus YER016W, strain bim1, hits give low values 0.986 | locus YER111C, strain swi4, hits give low values 0.982 | locus YER155C, strain BEM2 (second series), hits give low values 0.95 | locus YER155C, strain BEM2, hits give low values 0.952 | locus YER167W, strain BCK2, hits give low values 0.97 | locus YFR010W, strain ubp6, hits give low values 0.987 | locus YGL078C, strain dbp3, hits give low values 0.966 | locus YGL086W, strain mad1, hits give low values 1.01 | locus YGL167C, strain pmr1, hits give low values 0.96 | locus YGL173C, strain kem1, hits give low values 0.967 | locus YGL227W, strain vid30, hits give low values 0.963 | locus YGL240W, strain doc1, hits give low values 0.994 | locus YGL248W, strain PDE1, hits give low values 1.04 | locus YGL253W, strain hxk2, hits give low values 0.981 | locus YGR078C, strain PAC10, hits give low values 1.04 | locus YGR135W, strain pre9, hits give low values 0.963 | locus YGR229C, strain SMI1, hits give low values 1.02 | locus YGR252W, strain gcn5, hits give low values 1.1 | locus YHR013C, strain ard1, hits give low values 1 | locus YHR027C, strain rpn1, hits give low values 0.992 | locus YHR030C, strain SLT2, hits give low values 0.979 and 0.975 | locus YHR079C, strain IRE1 (second series), hits give low values 0.957 | locus YHR079C, strain IRE1, hits give low values 0.975 | locus YHR094C, strain hxt1, hits give low values 0.986 | locus YHR129C, strain ARP1, hits give low values 0.993 | locus YHR142W, strain chs7, hits give low values 0.987 | locus YHR200W, strain rpn10, hits give low values 0.981 | locus YIL066C, strain RNR3, hits give low values 1 | locus YIL073C, strain SPO22, hits give low values 0.952 | locus YIL125W, strain kgd1, hits give low values 0.961 | locus YIR030C, strain dcg1, hits give low values 0.948 | locus YJL092W, strain hpr5, hits give low values 0.975 | locus YJL095W, strain BCK1 (second series), hits give low values 0.983 | locus YJL095W, strain BCK1, hits give low values 1.06 and 0.982 | locus YJL115W, strain asf1, hits give low values 0.966 | locus YJL129C, strain trk1, hits give low values 1 | locus YJL134W, strain LCB3, hits give low values 0.967 | locus YJL154C, strain vps35, hits give low values 0.976 | locus YJL164C, strain tpk1, hits give low values 0.992 | locus YJL166W, strain qcr8, hits give low values 0.978 | locus YJL168C, strain set2, hits give low values 0.951 | locus YJL187C, strain SWE1 (second series), hits give low values 1.03 | locus YJL187C, strain SWE1, hits give low values 0.977
active: locus YER110C, hits give low values 0.898
